# Measured values reported in PubChem BioAssay (EPA / NIEHS).
# A structure can be active in one record and inactive in another. Calls of active or inactive are those of the source. Rule for the calls: active = hit-call score of the fitted dose curve at least 0.9, where 1 is the maximum; inactive = score below 0.9.
# Target: Estrogen receptor (Homo sapiens) (UniProt P03372)
# Assay: CCTE_Deisenroth_AIME_384WELL_LUC_Shift: CCTE's 384-well Estrogen Receptor Transactivation Assay with AIME metabolic competence data shift (ERTA luciferase; difference in metabolism positive and negative), Deisenroth Lab (AID 2284041);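 note: shift is response with S9 minus without S9 so positive means metabolism raised ER signal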
# Description: CCTE_Deisenroth_AIME_384WELL (AIME metabolism assay) is a cell-based, single-readout assay that uses VM7Luc4E2, a human mammary gland/breast cell line, with measurements taken at 24 hour after chemical dosing in a 384-well plate.CCTE_Deisenroth_AIME_384WELL_LUC_Shift is one of two analysis components calculated from the CCTE_Deisenroth_AIME_384WELL assay. […] AIME is optimized to impart phase I hepatic metabolism using phenobarbital/beta-naphthoflavone induced hepatic S9 from male Sprague Dawley rats. Parent chemicals are incubated for 2 hours in the AIME assay prior to transfer to the VM7Luc ERTA assay plate. […] The metabolic curve shift response is defined as the pairwise difference between the positive (AEID 2488) and negative (AEID 2490) normalized response values at each concentration for a given chemical across replicate experiments. The pairwise differences form the basis for a concentration-response curve. Standard curve fit analysis identfiied chemicals where the calculated shift was greater than the shift-derived baseline cutoff. A positive hit designation in this endpoint indicates a significant shift trend in the positive direction for bioactivation.
# The AIME procedure consists of a preparative "pre-stamping" step using a barium chloride/poly-L-lysine (PLL) solution followed by "stamping" the lid in alginate-hepatic S9 (metabolism positive) or alginate-water (metabolism negative) to form microspheres. Once stamping is completed, the AIME lids are placed in duplicate microplates (metabolism positive or negative) containing chemical solutions and incubated for two hours to facilitate metabolic reactions. The conditioned medium, containing parent chemical or metabolites, is then transferred to the cell-based VM7Luc Estrogen Receptor Transactivation Assay (ERTA) for 24 hours. A typical experimental design tests a 10-point concentration series (0.002 - 200 uM) for 8 compounds (96-well format)1 or 32 compounds (384-well format)2 in single technical replicate. AIME assay controls include trans-stilbene (bioactivated control) and ethylparaben (bioinactivated control). ERTA assay plate controls include 17-beta estradiol (positive control) and DMSO (solvent control). Experiments typically comprise a minimum of four experimental replicates (n=4).
# Sequence of Estrogen receptor (Homo sapiens) (P03372 whole entry, looked up): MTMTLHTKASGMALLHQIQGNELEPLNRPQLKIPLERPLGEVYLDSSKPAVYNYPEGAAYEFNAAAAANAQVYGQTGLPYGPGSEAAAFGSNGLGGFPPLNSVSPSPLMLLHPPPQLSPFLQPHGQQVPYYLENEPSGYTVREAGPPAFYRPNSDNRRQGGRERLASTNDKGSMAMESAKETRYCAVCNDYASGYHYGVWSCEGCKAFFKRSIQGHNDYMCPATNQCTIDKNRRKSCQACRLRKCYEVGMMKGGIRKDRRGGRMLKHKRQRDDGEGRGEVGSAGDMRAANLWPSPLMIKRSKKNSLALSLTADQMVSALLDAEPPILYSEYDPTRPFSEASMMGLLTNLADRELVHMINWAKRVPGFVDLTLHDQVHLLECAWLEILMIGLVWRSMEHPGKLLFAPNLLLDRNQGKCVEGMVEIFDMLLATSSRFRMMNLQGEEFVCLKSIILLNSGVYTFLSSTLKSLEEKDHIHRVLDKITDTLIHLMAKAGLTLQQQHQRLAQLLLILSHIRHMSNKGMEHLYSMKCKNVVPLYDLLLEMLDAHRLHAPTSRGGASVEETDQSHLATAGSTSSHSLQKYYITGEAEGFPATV
Structure (SMILES),AC50,outcome
CCCCCCCCCc1ccc(O)cc1,31.4 µM (active),
Clc1ccc(C(Cl)(Cl)Cl)cc1,,inactive
Cc1cc(-c2ccc(N)c(C)c2)ccc1N,,inactive
Sc1ccccc1,,inactive
C[C@]12CCC(=O)C=C1CC[C@@H]1[C@@H]2CC[C@@]2(C)[C@H]1CC[C@]2(C)O,5.67 µM (active),
O=S(=O)(O)C(F)(F)C(F)(F)C(F)(F)C(F)(F)C(F)(F)C(F)(F)F,,inactive
Cc1ccc(O)c(C)c1,,inactive
OCC(O)CO,0.00051 µM (active),inactive
C1CC2OC2CC1C1CO1 (stereo not given),,inactive
Cc1cc2c3c(c1)C(c1ccccc1)=N[C@@H](NC(=O)c1ccncc1)C(=O)N3CC2,,inactive
ClC1=C(Cl)[C@]2(Cl)[C@@H]3[C@H]4C[C@H]([C@@H]5O[C@H]45)[C@@H]3[C@@]1(Cl)C2(Cl)Cl,1.75 µM (active),
CCC(C)(c1ccc(O)cc1)c1ccc(O)cc1,0.107 µM (active),
Cc1cccc([N+](=O)[O-])c1,,inactive
CCC(=O)O[C@H]1CC[C@H]2[C@@H]3CCC4=CC(=O)CC[C@]4(C)[C@H]3CC[C@]12C,,inactive
O=C(O)C(F)(F)C(F)(F)C(F)(F)C(F)(F)C(F)(F)C(F)(F)C(F)(F)C(F)(F)F,,inactive
CCOCCOC(C)=O,,inactive
COc1ccc(O)c(C(C)(C)C)c1,,inactive
O=C(N[C@H]1CN2CCC1CC2)c1cc2ccoc2cn1,,inactive
CCCCCCOC(=O)c1ccccc1C(=O)OCCCCCC,,inactive
C=CC(=O)NCNC(=O)C=C,,inactive
Nc1ccc(-c2ccc(N)cc2)cc1,,inactive
CN(C)CCO,,inactive
CCCN(CCC)N=O,,inactive
Nn1cnnc1,72.4 µM (active),
Clc1ccc(Cl)cc1,,inactive
c1ccc(-c2ccccc2)cc1,80.7 µM (active),
COS(=O)(=O)OC,,inactive
c1cc2ccc3cccc4ccc(c1)c2c34,,inactive
C[C@]12CCC(=O)C=C1CC[C@@H]1[C@@H]2CC[C@]2(C)C(=O)CC[C@@H]12,,inactive
